Data reported in PubChem BioAssay AID602476 (National Center for Advancing Translational Sciences (NCATS), 2012).
Inconclusive results are not listed. Activity calls are given as the source filed them. Calls follow the shape of the dose curve; as a rule, active = well fitted activation curve with a large enough effect; inconclusive = small, poorly fitted or top-dose-only effect; inactive = flat fitted curve, though single readings scatter.

Assay: FLuc inhibitory activity for the follow-up compounds in a cell-based translational read-through assay
Conditions: GripTite 293 FLucUGA read-through, luminescence, 48 h; series mostly up to 38.3 µM
From the text: NCGC Assay Overview: Firefly (Photinus pyralis) luciferase is one of the most commonly used transcriptional reporters. It is considered one of the more dynamically responsive reporters - that is, responsive to changes in reporter transcription - as it requires no post-translational modifications and is enzymatically active directly after protein synthesis (Wood, 1998). With no endogenous expression in mammalian cells and without the requirement of external excitation, it offers very little background signal, thus generally providing excellent signal to background for most assays. Previous profiling work to determine the prevalence of compounds that affect FLuc enzymatic activity (PubChem AID 411) identified that ~3% of the MLSMR library (then at ~72K) inhibited FLuc (Auld et al., 2008). […] Of the compounds identified in this profile that inhibited FLuc, 151 compounds were selected for further analysis, in an effort to better understand their mode of inhibiting FLuc. The assay described here was to determine the activity of the compounds in a cell-based firefly luciferase reporter gene assay originally designed to identify compounds that enchanced translational read-through of a FLuc cDNA that contained a premature stop codon (Auld et al., 2009; Auld et al., 2010). Compounds that enhance translational read-through or compounds that stabilize FLuc intracellularly are identified as active compounds in the assay.
NCGC Assay Protocol Summary: Reagents: Transient transfection of FlucUGA construct: TransFast Transfection Reagent (Promega #E2431); FLucUGA construct (refer to Auld et al., 2009) #GripTite 293 MSR Cell Line (Invitrogen #R795-07) #Complete growth media: DMEM (Invitrogen #11965), 10% HIFBS, 0.1mM MEM NEAA, 5mL/L pen-strep (of 5000U/mL stock), 600ug/mL Geneticin #Assay media: DMEM without phenol red (Invitrogen #21063), 5% charcoal-stripped HIFBS (Hyclone #SH30071.03), 0.1mM MEM NEAA In-house detection reagent: 300mM Tris-HCl, 300mM Trizma base, 300mM MgCl, 1% Triton-X100, 5mM DTT, 500uM Coenzyme A trilithium salt (Sigma #C3019),450uM ATP (Sigma #A7699), 1mM D-luciferin sodium salt monohydrate (Biosynth #L8240) Control compounds used were two known firefly luciferase inhibitors (3-(5-(3-chlorophenyl)-1,2,4-oxadiazol-3-yl)benzoic acid and 5-(2-fluorophenyl)-3-phenyl-1,2,4-oxadiazole), and DMSO. Assay Summary: Transient transfection of FlucUGA construct: Day 1: GripTite cells were plated in T175 flasks at a density of 1.75 x 10^7 cells/T175 flask in complete growth media without Geneticin and allowed to grow ON in a 37 degrees Celsius incubator. Day 2: Cells in T175 flask were transfected - with 10ug of DNA and 30uL Transfast in 12mL complete growth media without serum and without Geneticin for 4 hours at 37 degrees Celsius. After incubation, cells were trypsinized, spun down, and resuspended to a concentration of 3.3 x 10^5 cells/mL in assay media. 6uL of cells in assay buffer were dispensed at 2000cells/well (3.3 x 10^5 cells/mL) into Greiner solid-white TC-treated 1536-well plates using a Multidrop Combi (Thermo Fisher Scientific). Plates were incubated for one hour at 37 degree Celsius, 95% humidity, 5% CO2. These assay plates were then treated with 23nL of compound or DMSO using a Kalypsys pin tool, which allows for delivery of a 12-point titration of each compound to the assay plate, with a final compound concentration ranging from approximately ~38uM to 0.2nM. Assay plates were then incubated for 48 hours. After incubation, plates were washed three times with DPBS (7uL/well). After the third wash, 6uL of DPBS was added to each well. 3uL of 3X luciferase detection reagent was then added to each well using a flying reagent dispenser (FRD). After a 15 minute incubation to allow for cell lysis, luciferase activity was measured using a ViewLux CCD imager (PerkinElmer), with an average exposure time of 2-12 seconds.

Potency, inactive:
O=C(Nc1ccccc1C(=O)O)c1cc(S(=O)(=O)Nc2cccc(F)c2)ccc1Cl
CC(C)(C)NC(=O)c1ccccc1-c1nc2ccccc2s1
O=C(Nc1ccccc1C(=O)O)c1ccc(NC(=O)C2CC2)cc1
O=C(Nc1ccccc1C(=O)O)c1cccc(C(=O)Nc2ccccc2C(=O)O)c1
O=C(Cc1ccccc1)Nc1ccccc1C(=O)Nc1ccc(C(=O)O)cc1
CCCOc1cccc(C(=O)Nc2ccc(-c3nc4ccccc4s3)c(Cl)c2)c1
O=C(O)c1ccccc1NC(=O)c1ccccc1Nc1ccccc1
O=C(O)c1ccc(NC(=O)c2cccc(NC(=O)c3cccs3)c2)cc1
COc1c(C)cccc1C(=O)Nc1ccc(-c2nc3ccccc3s2)c(Cl)c1
Cc1ccc(C(=O)Nc2ccc(C(=O)O)cc2)cc1S(=O)(=O)NCc1ccccc1
COc1ccc2nc(NC(=O)CCc3ccc(OC)c(OC)c3)sc2c1
Cc1ccc(S(=O)(=O)N2CCOCC2)cc1C(=O)Nc1ccccc1C(=O)O
Cc1cccc(C(=O)Nc2ccc(-c3nc4ccccc4s3)cc2Cl)c1
CC(=O)Oc1ccc(C(=O)Nc2ccccc2C(=O)Nc2ccc(C(=O)O)cc2)cc1
COc1ccc(NS(=O)(=O)c2cccc(C(=O)Nc3ccccc3C(=O)O)c2)cc1
O=C(Nc1ccccc1C(=O)O)c1cc(S(=O)(=O)Nc2ccccc2)ccc1Cl
O=C(O)c1cccc(NC(=O)c2ccccc2NC(=O)c2ccco2)c1
O=C(O)c1cccc(NC(=O)c2cccc(S(=O)(=O)N3CCc4ccccc4C3)c2)c1
COc1ccc2nc(NC(=O)CCc3nc(-c4ccccc4F)no3)sc2c1
COc1ccc(Br)cc1C(=O)Nc1ccc(C(=O)O)cc1
O=C(O)c1cccc(NC(=O)c2cccc(S(=O)(=O)Nc3cccc(F)c3)c2)c1
O=C(Nc1ccccc1C(=O)O)c1cc(S(=O)(=O)NCc2ccccc2)ccc1Cl
O=C(Cc1ccccc1)Nc1ccc(C(=O)Nc2ccccc2C(=O)O)cc1
O=C(O)c1ccc(NC(=O)c2ccccc2NC(=O)c2cccc(Br)c2)cc1
COc1ccccc1C(=O)Nc1ccc(C(=O)Nc2ccccc2C(=O)O)cc1
O=C(O)c1cccc(NC(=O)c2ccc(S(=O)(=O)c3ccccc3)cc2)c1
CN(C)S(=O)(=O)c1ccc(C(=O)Nc2ccccc2C(=O)O)cc1

Potency, active:
Cc1ccc(C(=O)Nc2cccc(C(=O)O)c2)cc1S(=O)(=O)N1CCCCC1 0.895 µM
O=C(Nc1c(Cl)cc(Cl)cc1-c1nc2ccccc2s1)c1ccc(Br)o1 3.18 µM
Cc1ccc2sc(-c3ccc(N)cc3)nc2c1 1.59 µM
CCOc1ccc2nc(NC(=O)c3cccnc3)sc2c1 14.2 µM
Nc1ccc(-c2nc3cc(N)ccc3s2)cc1 14.2 µM
COc1ccc(-c2nc3ccccc3s2)cc1O 5.65 µM
Nc1ccccc1-c1nc2ccccc2s1 17.9 µM
COc1ccc2nc(NC(=O)c3ccco3)sc2c1 0.634 µM
Cc1ccc(C(=O)Nc2cccc(C(=O)O)c2)cc1S(=O)(=O)N1CCCC1 2 µM
Cc1ccc2nc(-c3ccc(N)cc3)sc2c1 0.04 µM
C/C(=N\NC(=O)c1ccccc1NC(=O)c1ccc(Cl)cc1)c1ccncc1 0.283 µM
CCOc1ccc2nc(NC(=O)c3ccoc3C)sc2c1 1.79 µM
CN=c1scc(-c2ccccc2F)n1/N=C/c1ccc[nH]1 0.0504 µM
